Measured values as given in PubChem BioAssay (Tox21).
Records with an inconclusive call do not appear. The source made the active and inactive calls. Unless noted, the call rests on the fitted dose curve.

Tests used:
[1] = qHTS assay to identify small molecule agonists of the hypoxia (HIF-1) signaling pathway - cell viability counter screen (AID 1224844); further: nearly all actives have a fitted effect of over 50% in size
Method in brief: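 Cells (HRE-bla ME-180, 2,000 per well) sat 5 hrs at 37C, got compound for 17 hrs, were read for CCF4-AM FRET, and were finally lysed with CellTiter-Glo for a 30 min room-temperature luminescence read.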

[2] = qHTS assay to identify small molecule agonists of H2AX (AID 1224845; active means well fitted activation curve with a large enough effect in the signal ratio in the repeat runs, not every such curve was filed as active; the % refers to the signal ratio)
Method in brief: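 Wild-type CHO-K1 cells plated overnight, then exposed 3 hr at 37C to compounds at 15 concentrations (0.76% DMSO). Lysed, then HTRF anti-pH2AX(S139)-cryptate/anti-H2AX-d2 detection after 24 hr at room temperature; emissions 665 and 620 nm.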

[3] = qHTS assay to identify small molecule agonists of the hypoxia (HIF-1) signaling pathway (AID 1224846; active means well fitted activation curve with a large enough effect in the signal ratio in the repeat runs, not every such curve was filed as active; the % refers to the signal ratio)
Method in brief: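 A low-serum medium (0.5% dialyzed FBS) holding 2,000 HRE-bla ME-180 cells per well is preincubated for 5 hrs, dosed with compounds by pintool, and kept a further 17 hrs at 37C, 5% CO2 before CCF4-AM FRET detection of beta-lactamase.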

[4] = qHTS assay to identify small molecule agonists of H2AX - cell viability counter screen (AID 1224847); further: top concentration of the series differs between compounds; nearly all actives have a fitted effect of over 30% in size
Method in brief: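 Cells plated first: CHO-K1, 1000 per well in 10% FBS medium, incubated overnight at 37C. Then 15-point compound titration added (final DMSO 0.76%) for 3 hr. Finally CellTiter-Glo added and luminescence read.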

[5] = qHTS RealTime-Glo MT Cell Viability Assay in HepG2 cells - 24 hour (AID 1224867; active means well fitted cell-killing curve with a large enough effect in the repeat runs; further: nearly all actives have a fitted effect of over 50% in size)
Method in brief: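 Viability was tracked continuously by NanoLuc luminescence from prosubstrate reduced by living HepG2 cells, at successive time points over 40 h of compound exposure. Cells with reagent were preincubated 5 h at 37 °C before compound addition.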

[6] = target: Thyrotropin receptor (Homo sapiens) (UniProt P16473); test: qHTS assay to identify small molecule agonists of the thyroid stimulating hormone receptor (TSHR) signaling pathway (AID 1224843); further: nearly all actives have a fitted effect of over 45% in size
Method in brief: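 TSHR-expressing HEK293 cells (800 per well) were exposed to compounds for 30 min at room temperature. cAMP was then detected by HTRF competition with cAMP-d2 and anti-cAMP cryptate, read after 1 h at room temperature. Fifteen concentrations, triplicate.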

Measured: Potency

Chain of Thyrotropin receptor (Homo sapiens) (P16473 whole entry, looked up): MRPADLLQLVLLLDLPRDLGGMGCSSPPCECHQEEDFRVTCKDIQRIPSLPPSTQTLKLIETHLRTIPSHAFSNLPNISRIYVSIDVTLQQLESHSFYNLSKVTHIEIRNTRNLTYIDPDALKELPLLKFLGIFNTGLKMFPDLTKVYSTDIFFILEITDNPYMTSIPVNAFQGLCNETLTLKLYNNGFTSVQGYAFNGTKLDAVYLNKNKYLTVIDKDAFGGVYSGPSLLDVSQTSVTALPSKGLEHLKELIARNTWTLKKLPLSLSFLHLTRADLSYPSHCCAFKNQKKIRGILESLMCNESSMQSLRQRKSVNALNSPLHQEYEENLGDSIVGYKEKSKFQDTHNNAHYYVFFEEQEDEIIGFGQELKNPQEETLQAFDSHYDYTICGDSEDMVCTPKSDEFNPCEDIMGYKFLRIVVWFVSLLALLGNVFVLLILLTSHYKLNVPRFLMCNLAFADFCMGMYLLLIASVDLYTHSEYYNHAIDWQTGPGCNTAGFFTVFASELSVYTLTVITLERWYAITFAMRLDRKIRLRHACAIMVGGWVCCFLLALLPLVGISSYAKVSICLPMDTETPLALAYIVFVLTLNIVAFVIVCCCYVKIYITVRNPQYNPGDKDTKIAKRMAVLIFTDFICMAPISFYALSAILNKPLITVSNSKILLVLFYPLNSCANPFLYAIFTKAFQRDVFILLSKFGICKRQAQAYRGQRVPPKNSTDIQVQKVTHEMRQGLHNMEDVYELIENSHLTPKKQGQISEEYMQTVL

CCOC(=O)CN1CCCC1=O
not listed: [6]
inactive: all other assays above

C/C=C/C(=O)CCCC
inactive: [6] | [1] | [2] | [4]

CCc1ncc(C)[nH]1
not listed: [3]
inactive: all other assays above

CN(C)CCc1c[nH]c2ccc(C[C@H]3COC(=O)N3)cc12
inactive: [6] | [2] | [4]

COC(=O)c1ccc(NC(C)=O)cc1OC
not listed: [3]
inactive: all other assays above

CCCCN=C(N)N=C(N)N
not listed: [3]
inactive: all other assays above

O=C1CC2(CCCC2)CC(=O)N1CCNCC1COc2ccccc2O1 (stereo not drawn)
inactive: [1] | [2] | [3] | [4]

Cc1cc(C)c(N)c(Cl)c1
not listed: [6]
inactive: all other assays above

Cc1cc(O)c(Cl)cc1C
inactive: [1] | [2] | [4]

COC(C)(C)CC(C)=O
not listed: [6]
inactive: all other assays above

CCCCCCCCCCCCCC(=O)OCC
not listed: [6]
inactive: all other assays above

CCCCCCCOC(C)=O
not listed: [6]
inactive: all other assays above

CCOCCOCCOC(C)=O
not listed: [6]
inactive: all other assays above

COc1cc(OC)cc(OC)c1
not listed: [6]
inactive: all other assays above

COC(=O)c1ccc(C(=O)O)cc1
not listed: [6]
inactive: all other assays above

CCCC[O][Al]([O]CCCC)[O]CCCC
inactive: [1] | [2] | [4] | [5]

CCOC(=O)CC
not listed: [6]
inactive: all other assays above

N#CC1(N)CCCCC1
not listed: [6]
inactive: all other assays above

O=P(O)(O)C(O)(Cc1cccnc1)P(=O)(O)O
not listed: [6]
inactive: all other assays above

CC1(C)C(=O)C(C)(C)C1=O
not listed: [6]
inactive: all other assays above

COC(=O)c1ccccc1Cl
inactive: [1] | [2] | [4] | [5]

C=CCON/C(CCC)=C1\C(=O)CC(C)(C)C(C(=O)OC)=C1O
inactive: [1] | [2] | [3] | [5]

Clc1ccc2c(c1)Nc1ccccc1S2
inactive: [1] | [3] | [4]

CC(O)CCCCn1c(=O)c2c(ncn2C)n(C)c1=O (stereo not drawn)
not listed: [6]
inactive: all other assays above

CCOC(=O)COc1ccc2c(C)c(CCN(CC)CC)c(=O)oc2c1Cl
not listed: [6]
inactive: all other assays above

CCCCCCC(O)CO (stereo not drawn)
inactive: [1] | [2] | [4] | [5]

C=CCOC(=O)CCCCCCCC
not listed: [6]
inactive: all other assays above

CCCCN(CCCC)CCCCCCN(CCCC)CCCC
not listed: [6]
inactive: all other assays above

COC(=O)c1c(C)cc(O)c(C)c1O
not listed: [6]
inactive: all other assays above

CC(O)C(CO)C(C)O (stereo not drawn)
not listed: [6]
inactive: all other assays above

CC(C)(O)CCCC1=CCC(C=O)CC1 (stereo not drawn)
not listed: [6]
inactive: all other assays above

CC[N+](C)(CC)CC
not listed: [6]
inactive: all other assays above

COc1cc(NS(=O)(=O)c2ccc(N)cc2)ncn1
inactive: [1] | [2] | [4] | [5]

N#Cc1cc(NC(=O)C(=O)O)c(Cl)c(NC(=O)C(=O)O)c1
inactive: [1] | [2] | [4] | [5]

O=S(=O)(O)c1ccc(Cl)cc1
inactive: [1] | [2] | [3] | [5]

O=S(=O)(O)CC(O)CCl (stereo not drawn)
not listed: [6]
inactive: all other assays above

CC(=O)OCC(=O)[C@@]1(O)CC[C@H]2[C@@H]3CCC4=CC(=O)C=C[C@]4(C)[C@H]3[C@@H](O)C[C@@]21C
inactive: [1] | [2] | [4] | [5]

CCCCc1ccc(Cl)cc1
not listed: [6]
inactive: all other assays above

O=Cc1ccccc1S(=O)(=O)O
not listed: [6]
inactive: all other assays above

Cc1ccc2cccnc2c1
inactive: [1] | [2] | [4] | [5]

CCC(C)SSC(C)CC (stereo not drawn)
not listed: [6]
inactive: all other assays above

CC(C)CC(O)Cc1ccccc1 (stereo not drawn)
not listed: [6]
inactive: all other assays above

CC1=C(O)C(=O)CO1
not listed: [6]
inactive: all other assays above

CC(=O)Oc1ccc(C(C)=O)cc1
not listed: [6]
inactive: all other assays above

C=CCN(CC=C)CC=C
not listed: [6]
inactive: all other assays above
